Experimental data: PubChem BioAssay (EPA / NIEHS)
Inconclusive results are not listed. Activity calls are given as the source filed them. How the source made its calls, unless noted: active means hit-call score of the fitted dose curve at least 0.9, where 1 is the maximum; inconclusive means response in the unintended direction; inactive means score below 0.9.

Key:
[1] = ACEA_ER_AUC_viability: ACEA Biosciences xCELLigence Real-Time Cell Analysis on Estrogen Receptor Agonism for Viability (AID 2283782);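 further: hit means loss of impedance signal meaning reduced cell growth or viability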
Method in brief: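 Continuous-exposure impedance cell analysis uses T-47D cells in charcoal-stripped serum, eight 1:4 dilutions topping at 100 uM final, biological duplicate. Area under the growth curve at 80 h is fitted against DMSO baseline.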

[2] = CCTE_Harrill_HTTr_Viability_MCF7: CCTE's 6-hour Cell Viability Assessment for the High-Throughput Transcriptomics (HTTr) Platform, in MCF-7 cells cultured in DMEM + 10% fetal bovine serum, Harrill Lab (AID 2284010; active means hit-call score of the fitted dose curve at least 0.9, where 1 is the maximum; inactive means score below 0.9)
Method in brief: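 Propidium iodide exclusion, imaged by high-content analysis, gauged viability after a six-hour exposure across eight concentrations. Cells were MCF-7 grown in DMEM with 10% fetal bovine serum; fits run in both directions against DMSO.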

[3] = CCTE_Harrill_HTTr_Apoptosis_MCF7: CCTE's 6-hour Apoptosis Assessment for the High-Throughput Transcriptomics (HTTr) Platform, in MCF-7 cells cultured in DMEM + 10% fetal bovine serum, Harrill Lab (AID 2284011; active means hit-call score of the fitted dose curve at least 0.9, where 1 is the maximum; inactive means score below 0.9)
Method in brief: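 High-content imaging of CellEvent Caspase 3/7 Green signal follows a six-hour exposure, with eight concentrations per chemical. MCF-7 cells grown in DMEM plus 10% fetal bovine serum; activity fitted in both directions against DMSO.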

[4] = CCTE_Harrill_HTTr_CellCount_MCF7: CCTE's Cell Proliferation Assessment for the High-Throughput Transcriptomics (HTTr) Platform, Harrill Lab (AID 2284012);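 further: cells exposed to compound for six hours; intended direction is loss of nuclei count meaning fewer cells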
Method in brief: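 Cell count from high-content imaging of Hoechst-labeled nuclei serves as viability/growth readout. Chemicals were applied to MCF-7 cells in eight concentrations for six hours, with fitting in both directions relative to DMSO.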

[5] = TOX21_p53_BLA_p3_viability: Viability Assessment in the Tox21 HCT-116 p53 Agonism Beta-lactamase Assay, Phase 3 (AID 2283593);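 further: cells exposed to compound for 16 h before reading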
Method in brief: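 HCT-116 cells (4000/well) rested 5 h at 37C, then got DMSO compounds by pin tool (217-fold dilution) for 16 h at 37C, 5% CO2. After the bla read, CellTiter-Glo was added and luminescence read at 30 min, room temperature.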

[6] = target: Cellular tumor antigen p53 (Homo sapiens) (UniProt P04637); assay: TOX21_p53_BLA_p2_ratio: Tox21 HCT-116 p53 Agonism Beta-lactamase Assay, Ratio, Phase 2 (AID 2283592)
Sequence of Cellular tumor antigen p53 (Homo sapiens) (P04637 whole entry, looked up): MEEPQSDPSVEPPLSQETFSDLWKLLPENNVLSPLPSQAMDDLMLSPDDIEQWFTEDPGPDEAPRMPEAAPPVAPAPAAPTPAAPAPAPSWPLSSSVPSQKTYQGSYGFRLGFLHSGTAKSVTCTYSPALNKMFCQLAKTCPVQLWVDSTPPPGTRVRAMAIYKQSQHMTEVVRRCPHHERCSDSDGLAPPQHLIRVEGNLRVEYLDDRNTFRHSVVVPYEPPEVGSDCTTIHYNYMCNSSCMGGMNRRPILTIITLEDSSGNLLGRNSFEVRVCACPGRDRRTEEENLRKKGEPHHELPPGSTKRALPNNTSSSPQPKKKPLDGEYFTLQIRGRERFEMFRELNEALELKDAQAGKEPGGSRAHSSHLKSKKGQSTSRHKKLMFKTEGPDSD
Method in brief: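 Read-out is the blue/green (460/530 nm, 405 nm excitation) ratio after 2 h CCF4-AM loading, fitted as gain versus DMSO. Compounds, pinned at 217-fold dilution from DMSO stocks, stayed 16 h on HCT-116 beta-lactamase reporter cells seeded 5 h earlier.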

[7] = target: Cellular tumor antigen p53 (Homo sapiens) (UniProt P04637); assay: TOX21_p53_BLA_p3_ratio: Tox21 HCT-116 p53 Agonism Beta-lactamase Assay, Ratio, Phase 3 (AID 2283596)
Method in brief: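 Cells were seeded at 4000/well, rested 5 h at 37C, then dosed with DMSO compound solutions (217-fold dilution) for 16 h. CCF4-AM substrate was loaded for 2 h at room temperature, and the 460/530 nm emission ratio was fitted for gain of signal versus DMSO.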

[8] = TOX21_p53_BLA_p4_viability: Viability Assessment in the Tox21 HCT-116 p53 Agonism Beta-lactamase Assay, Phase 4 (AID 2283597);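 further: hits lower the luminescence signal meaning cytotoxicity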
Method in brief: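 Cytotoxicity as reduced cellular ATP (CellTiter-Glo luminescence, 30 min room temperature), measured in the same wells following the CCF4 FRET p53 reading. Human HCT-116 cells received compounds in DMSO (217-fold dilution) for 16 h.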

[9] = TOX21_p53_BLA_p5_viability: Viability Assessment in the Tox21 HCT-116 p53 Agonism Beta-lactamase Assay, Phase 5 (AID 2283600)
Method in brief: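 Viability came from CellTiter-Glo ATP luminescence, read after 30 min at room temperature. Before this, HCT-116 p53-bla cells (4000/well) had 16 hours of compound exposure at 37C, with DMSO stocks diluted 217-fold on transfer.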

[10] = target: Cellular tumor antigen p53 (Homo sapiens) (UniProt P04637); assay: TOX21_p53_BLA_p4_ratio: Tox21 HCT-116 p53 Agonism Beta-lactamase Assay, Ratio, Phase 4 (AID 2283601)
Method in brief: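 HCT116 cells carrying an inducible beta-lactamase reporter were plated at 4000 cells/well, rested 5 h, then exposed to compounds in DMSO (217-fold dilution) for 16 h at 37C. CCF4-AM substrate was loaded 2 h at room temperature; 460/530 nm emission ratio scored gain-of-signal versus DMSO.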

[11] = target: Cellular tumor antigen p53 (Homo sapiens) (UniProt P04637); assay: TOX21_p53_BLA_p5_ratio: Tox21 HCT-116 p53 Agonism Beta-lactamase Assay, Ratio, Phase 5 (AID 2283599)
Method in brief: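 HCT-116 cells carrying a p53-inducible beta-lactamase reporter were seeded at 4000 cells/well and dosed after 5 h with compound in DMSO (217-fold dilution). After 16 h at 37C, CCF4-AM substrate was added for 2 h, and the 460/530 nm emission ratio was scored as gain-of-signal versus DMSO.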

[12] = target: Thyroid hormone receptor alpha (Rattus norvegicus) + Thyroid hormone receptor beta (Rattus norvegicus) (UniProt P18113+P63059); assay: TOX21_TR_LUC_GH3_Antagonist_Followup: Tox21 GH3 Thyroid Hormone Receptor Antagonism Luciferase Follow-Up Assay (AID 2283942)
Method in brief: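 In a GH3 luciferase reporter line, test chemicals spanning 92 uM to 5nM final are co-incubated 24 h with 1.0 nM T3. Activity is expressed as relative luminescence units and analysed relative to DMSO.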

THRA (gene 7067) = THRA (gene 7067) (UniProt P10827); assay: TOX21_TRA_COA_Antagonist_Followup_ratio: Tox21 Thyroid Hormone Receptor alpha Antagonism through Coactivator Recruitment Follow-Up Assay, Ratio (AID 2283953)
Sequence of THRA (gene 7067) (P10827 whole entry, looked up, the tested form may be a part): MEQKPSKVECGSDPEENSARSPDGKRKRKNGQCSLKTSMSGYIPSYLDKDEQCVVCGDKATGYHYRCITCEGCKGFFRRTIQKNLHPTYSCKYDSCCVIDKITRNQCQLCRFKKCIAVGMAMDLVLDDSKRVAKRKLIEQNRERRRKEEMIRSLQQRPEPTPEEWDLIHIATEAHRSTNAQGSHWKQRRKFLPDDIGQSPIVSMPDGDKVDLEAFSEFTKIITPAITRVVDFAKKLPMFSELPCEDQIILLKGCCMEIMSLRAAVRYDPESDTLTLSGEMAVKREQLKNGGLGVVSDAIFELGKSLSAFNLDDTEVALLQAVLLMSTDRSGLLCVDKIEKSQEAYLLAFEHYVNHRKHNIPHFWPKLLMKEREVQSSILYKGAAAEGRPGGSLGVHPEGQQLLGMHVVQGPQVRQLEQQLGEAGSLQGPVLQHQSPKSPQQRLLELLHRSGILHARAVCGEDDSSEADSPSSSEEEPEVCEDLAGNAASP
Method in brief: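 GST-TRα LBD 2.5 nM, BSA 0.10%, + cpd; then FITC-SRC-2 peptide 200 nM + Tb-anti-GST Ab 2 nM. TR-FRET ratio 520/495 nm. Norm: DMSO = 0%, T3 = 100%.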

[13] = TOX21_TRB_BLA_Antagonist_Followup_viability: Viability Assessment in the Tox21 Thyroid Hormone Receptor beta Antagonism Beta-lactamase (BLA) Follow-Up Assay (AID 2283961)
Method in brief: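 ATP-based CellTiter-Glo luminescence (30 min, room temperature) run in the same wells as the TRβ-bla readout. Cells: GeneBLAzer HEK293T expressing GAL4-TRβ LBD, exposed 18 h at 37C to compounds at 11 concentrations in triplicate, stripped-serum medium.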

THRB (gene 7068) = THRB (gene 7068) (UniProt P10828); assay: TOX21_TRB_COA_Antagonist_Followup_ratio: Tox21 Thyroid Hormone Receptor beta Antagonism through Coactivator Recruitment Follow-Up Assay, Ratio (AID 2283967)
Sequence of THRB (gene 7068) (P10828 whole entry, looked up, the tested form may be a part): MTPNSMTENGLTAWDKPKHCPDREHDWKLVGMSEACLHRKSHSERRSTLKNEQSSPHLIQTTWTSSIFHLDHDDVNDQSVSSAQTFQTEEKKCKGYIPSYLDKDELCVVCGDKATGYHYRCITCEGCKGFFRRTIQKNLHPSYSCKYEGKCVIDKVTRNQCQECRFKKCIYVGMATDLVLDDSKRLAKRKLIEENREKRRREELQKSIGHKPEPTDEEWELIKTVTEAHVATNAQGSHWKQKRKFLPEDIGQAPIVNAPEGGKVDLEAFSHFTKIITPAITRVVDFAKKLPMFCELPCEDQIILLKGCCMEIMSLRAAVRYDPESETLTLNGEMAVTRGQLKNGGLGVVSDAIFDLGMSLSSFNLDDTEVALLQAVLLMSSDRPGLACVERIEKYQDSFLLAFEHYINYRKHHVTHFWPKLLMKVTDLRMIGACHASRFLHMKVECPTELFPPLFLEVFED
Method in brief: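 Coactivator (SRC-2) recruitment to purified GST-TRβ ligand-binding domain is monitored by terbium-to-fluorescein energy transfer, emission ratio 520:495 nm. DMSO wells define 0% and T3 wells 100% activity.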

[14] = target: Retinoic acid receptor RXR-alpha (Homo sapiens) (UniProt P19793); assay: TOX21_TR_RXR_BLA_Antagonist_Followup_ratio: Tox21 Thyroid Hormone Receptor beta Retinoid X Receptor alpha (RXRa) Antagonism Beta-lactamase (BLA) Follow-Up Assay, Ratio (AID 2283972)
Sequence of Retinoic acid receptor RXR-alpha (Homo sapiens) (P19793 whole entry, looked up): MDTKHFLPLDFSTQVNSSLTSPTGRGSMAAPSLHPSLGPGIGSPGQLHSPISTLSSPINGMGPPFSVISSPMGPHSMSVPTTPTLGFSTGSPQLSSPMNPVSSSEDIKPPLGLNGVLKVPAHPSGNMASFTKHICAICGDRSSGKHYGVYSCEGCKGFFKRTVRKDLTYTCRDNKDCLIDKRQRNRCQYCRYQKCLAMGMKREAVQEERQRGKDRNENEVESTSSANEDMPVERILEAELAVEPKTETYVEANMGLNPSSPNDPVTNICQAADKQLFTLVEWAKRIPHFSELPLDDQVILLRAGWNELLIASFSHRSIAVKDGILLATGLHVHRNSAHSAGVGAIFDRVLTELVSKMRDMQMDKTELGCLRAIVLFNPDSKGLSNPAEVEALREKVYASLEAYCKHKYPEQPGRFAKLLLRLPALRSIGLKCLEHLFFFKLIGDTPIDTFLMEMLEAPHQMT
Method in brief: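 After 5 h attachment at 37C, HEK293T RXRa-bla cells (2,500/well, 2% charcoal-stripped FBS, no phenol red) received compounds at 11 concentrations in triplicate for 16 h. Beta-lactamase read as 460:530 nm ratio after 2 h RT substrate loading.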

[15] = TOX21_TR_RXR_BLA_Antagonist_Followup_viability: Viability Assessment in the Tox21 Thyroid Hormone Receptor beta Retinoid X Receptor alpha (RXRa) Antagonism Beta-lactamase (BLA) Follow-Up Assay (AID 2283979)
Method in brief: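 RXRa-UAS-bla HEK293T cells seeded 2,500/well in phenol red-free DMEM with 2% charcoal-stripped FBS, attached 5 h, then exposed to compounds at 11 concentrations in triplicate for 16 h at 37C/5% CO2. Viability read by CellTiter-Glo ATP luminescence; bidirectional fit versus DMSO.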

Measured: AC50

O=C(c1ccc(Cl)cc1)c1ccc(Cl)cc1
inactive: [1] | [2] | [3] | [4]

COCCOC(=O)CC#N
active: [1] 50 µM

CCOCCC(=O)OCC
inactive: [5]

CNC(=O)c1ccccc1
inactive: [5]

O=C(O)CP(=O)(O)O
inactive: [6] | [7] | [8] | [9] | [10]

CC1(C)CO[C@@H](CC(=O)O)CN1
inactive: [6] | [7] | [8] | [11] | [10]

COC(=O)c1cccc(Cl)c1
inactive: [6] | [7] | [8] | [9] | [10]

[O-][n+]1ccccc1SSc1cccc[n+]1[O-]
inactive: [6] | [8] | [11] | [9] | [10]
active: [7] 9.52 µM

CC(=O)O[C@H]1CC[C@@]2(C)C(=CC[C@@H]3[C@@H]2CC[C@]2(C)C(c4cccnc4)=CC[C@@H]32)C1
inactive: [6] | [7] | [8] | [11] | [10]

C[n+]1ccn(Cc2ccccc2)c1
inactive: [6] | [7] | [8] | [11] | [9] | [10]

CNC[C@@H]1CC[C@@H](N)[C@@H](O[C@H]2[C@H](O)[C@@H](O[C@H]3OC[C@](C)(O)[C@H](NC)[C@H]3O)[C@H](N)C[C@@H]2N)O1
inactive: [6] | [7] | [8] | [9]

O=C(N=NC(=O)OCc1ccccc1)OCc1ccccc1
inactive: [6] | [7] | [8] | [11] | [9] | [10]

O=C(CCN1CCC(c2ccccc2)C1)c1ccc2c(c1)OCCO2 (centres undefined)
inactive: [6] | [7] | [8] | [10]
active: [11] 41.1 µM

CCCCOC(=O)CCS
inactive: [6] | [7] | [8] | [11] | [9] | [10]

O=C[O][Al]([O]C=O)[O]C=O
inactive: [6] | [7] | [8] | [11] | [9] | [10]

CN(C)c1ccc(SC#N)cc1
inactive: [6] | [7] | [8] | [11] | [10]

CC(C)COC(=O)OCN1C(=O)CN(CCN2CC(=O)N(COC(=O)OCC(C)C)C(=O)C2)CC1=O
active: [6] 4.1 µM | [7] 4.07 µM | [11] 7.4 µM | [10] 3.05 µM
inactive: [8]

C=C(C)C(=O)OC
inactive: [6] | [7] | [8] | [11] | [10]

Cc1ncsc1CCO
inactive: [6] | [7] | [8] | [9]

COc1cc2c(cc1OC)[C@@H](c1ccccc1)CN(C)CC2
inactive: [6] | [7] | [8] | [11] | [10]

Cc1ccccc1N=O
inactive: [6] | [7] | [8] | [11] | [10]

CC(C)OC(=O)C(C(=O)OC(C)C)=C1SC=CS1
inactive: [6] | [7] | [8] | [11] | [9] | [10]

NC(=O)Nc1nc2ccccc2[nH]1
inactive: [6] | [7] | [8] | [9] | [10]

CC(=O)Oc1cc(C(F)(F)F)ccc1C(=O)O
inactive: [6] | [7] | [8] | [11] | [9] | [10]

S=C(SSSSSSC(=S)N1CCCCC1)N1CCCCC1
inactive: [6] | [7] | [8] | [9] | [10]

COc1ccc(Nc2ccc(OC)cc2)cc1
inactive: [7] | [8] | [11]
active: [6] 71.5 µM | [10] 73.2 µM

COc1ccc(/C=C/C(=O)O)cc1
inactive: [6] | [7] | [8] | [11] | [10]

O=C(CN1CCNCC1)NC1CCCCC1
inactive: [6] | [7] | [8] | [11] | [10]

CCCCCCCCCCCCCCCCI
inactive: [6] | [7] | [8] | [11] | [10]

CCN(CC)C(=O)[C@]1(c2ccccc2)C[C@@H]1CN
inactive: [6] | [7] | [8] | [11] | [9] | [10]

Cc1ccc(/C(=C\CN2CCCC2)c2ccccn2)cc1
inactive: [6] | [7] | [8] | [9] | [10]

CC(C)(C)C(=O)NCCCC(=O)O
inactive: [6] | [7] | [8] | [9] | [10]

C[Si](Cl)(c1ccccc1)c1ccccc1
inactive: [6] | [7] | [8] | [11] | [10]

CO[C@H]1[C@@H](O)[C@H](N)[C@@H](O[C@H]2O[C@H]([C@H](C)N)CC[C@H]2N)[C@H](O)[C@@H]1N(C)C(=O)CN
inactive: [6] | [7] | [8] | [9] | [10]

COc1cc(C(=O)NC2CCCNC2)cc(OC)c1OC (centres undefined)
inactive: [6] | [7] | [8] | [11] | [10] | [12] | THRA (gene 7067) | [13] | THRB (gene 7068) | [14] | [15]
